Screens from PubChem.
RE007 growth inh: less growth of the S. pombe RE007 Vpr strain | S. pombe RE007 Vpr strain, BacTiter-Glo ATP luminescence, 24 h | Potency, µM (series often up to 92.2 µM), for the others: at the highest dose activity change, negative = less growth, usual class: inhibitors | 0.21% of 360,000 active | AID 651644; active = well fitted falling curve with a large enough effect; inconclusive = small, poorly fitted or top-dose-only effect; inactive = no such curve, though single readings can be large or run the other way; also: potency is read from the fitted curve at half-maximal effect; nearly all actives have a fitted effect of over 50% in size
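Fission yeast strain RE007, carrying one chromosomally integrated HIV-1 vpr copy, was seeded at OD 0.01 in PMG+AL medium with 23 nL pinned compound. After 24 h at 30 °C and 99% humidity, viability was read by BacTiter-Glo luminescence.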
FBPA Giardia inh: inhibitors of Giardia lamblia fructose-1,6-bisphosphate aldolase. A8B2U2. purified Giardia FBPA. Potency, µM (highest dose often 59.6 µM), for the others: at the top dose activity, negative = inhibition, actives largely listed as inhibitors. 0.71% of 290,000 active; also: potency is read from the fitted curve at half-maximal effect; nearly all actives have a fitted effect of over 55% in size
Target sequence (A8B2U2 whole entry, looked up): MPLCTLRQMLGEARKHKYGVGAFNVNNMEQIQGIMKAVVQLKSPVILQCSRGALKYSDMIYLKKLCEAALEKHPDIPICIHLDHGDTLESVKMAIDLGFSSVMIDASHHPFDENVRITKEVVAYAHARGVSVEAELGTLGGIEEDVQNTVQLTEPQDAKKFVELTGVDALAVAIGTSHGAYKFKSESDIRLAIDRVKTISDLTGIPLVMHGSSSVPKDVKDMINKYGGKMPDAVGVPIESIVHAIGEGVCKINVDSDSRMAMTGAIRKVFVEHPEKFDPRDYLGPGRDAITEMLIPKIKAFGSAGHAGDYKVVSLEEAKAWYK
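Giardia FBPA (40 nM reagent) was preincubated 10 min at RT with compound (up to 57.5 uM final), then substrate plus GAPDH/TPI/NAD/arsenate coupling system with diaphorase/resazurin was added; resorufin fluorescence (525/598 nm) was read after 20 min.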
TbPYK inhibitor: blocks Trypanosoma brucei pyruvate kinase; TbPYK enzyme, Kinase-Glo Plus ATP luminescence, 45 min; Potency, µM (top dose mostly 76.8 µM), for the others: at the top dose activity, negative = inhibition, hits mostly inhibitors; Q57TT1; AID 624173; 0.12% of 410,000 active; also: potency is read from the fitted curve at half-maximal effect; nearly all actives have a fitted effect of over 50% in size
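T. brucei PYK with substrate was exposed to pin-transferred compounds across a concentration series, then started with 130 uM ADP (final). After 45 min at room temperature, Kinase-Glo Plus luminescence was read, normalized and curve-fitted.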
FMDV inh: foot and mouth disease virus antiviral activity; FMDV antiviral cell-based qHTS; Potency, µM (highest dose often 57.9 µM), for inactives: at the highest dose activity change, negative = inhibition, usual class: inhibitors; 1.2% of 410,000 active; AID 1159524; calls by dose curve; tested in HEK293T cells; also: read-out not given here; potency is read from the fitted curve at half-maximal effect; nearly all actives have a fitted effect of over 45% in size
Sm TGR inh: S. mansoni TGR enzyme inhibition; purified TGR, DTNB reduction, TNB absorbance 405 nm; Potency, µM (series often up to 114 µM), for the others: at the top dose activity change, negative = inhibition, most hits filed as inhibitors; 3% of 360,000 active; AID 485364; also: potency is read from the fitted curve at half-maximal effect; nearly all actives have a fitted effect of over 60% in size
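First, TGR (20 nM dispensed) and NADPH were mixed with compound. Second, a 15 min room-temperature incubation followed. Third, further NADPH and then DTNB were added to start the reaction. Finally, TNB absorbance was monitored kinetically.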
HCMV antiviral: human cytomegalovirus inhibition; HFF cells, HCMV-luciferase reporter, 72 h; stronger effect = lower value; activity change, negative = inhibition, % at 57.5 µM; 4.5% of 410,000 active; AID 1259415; in the data active = activity change below about -60%; inconclusive = no clear call, values can overlap the other calls; inactive = above about -39%
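Screen run at 2 compound doses on HFFs infected with reporter HCMV, MOI 1 PFU/cell. Luciferase activity from cell lysates at 72 h post infection gave inhibition relative to buffer-only and Salinomycin wells.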
* marks the source's active call; other numbers are inactive results; u = inconclusive; x = no result shown; [ ] = another dose, or the depositor's remark. The list is not random: actives were taken first. Their share in the collection is about 7.7%. Unless noted, calls follow the shape of the dose curve; as a rule, active = well fitted curve in the direction sought with a large enough effect; inconclusive = small, poorly fitted or top-dose-only effect, or another doubt; inactive = no such curve, though single readings can be large; an effect the other way counts as inactive or inconclusive. % is scaled to controls: 0 for no effect and ±100 for the full control effect.

SMILES	RE007 growth inh	FBPA Giardia inh	TbPYK inhibitor	FMDV inh	Sm TGR inh	HCMV antiviral
Cc1ccc(Cl)cc1N1CCN(c2ncnc3c2nc2n3CCCC2)CC1	x	x	0%	28µM*	-1%	-17
O=c1nc(/C=C/c2cc([N+](=O)[O-])ccc2Cl)cc(C(F)(F)F)[nH]1	12%	3%	-2%	0%	u	-68*
O=c1cc(C(Cl)(Cl)Cl)oc2c1ccc1ccccc12	6%	1%	-1%	14µM*	-35%	-105*
COC(=O)c1ccc(C(NC(=O)OCc2ccccc2)/C(=C/[C@@H](C)C(=O)NC2CCCCC2)c2cccnc2)cc1 (stereo not given in full)	x	-1%	x	x	x	x
Cc1ccccc1Nc1nc(N)nc(CCl)n1	5%	-5%	0%	11%	u	-101*
COc1ccccc1N1CCN(Cc2ccc(Br)s2)CC1	14%	-27%	-7%	u	-6%	-81*
C/C(=N\NC(=O)c1cccc2ccccc12)c1cccs1	19%	u	-6%	33%	-32%	53
Cc1cncn1CCc1nc2c3ccccc3nc(SCC(=O)Nc3ccc(F)cc3)n2n1	x	x	25%	-11%	7%	-5
CN(Cc1ccccc1)C(=O)CSc1nnc(-c2ccco2)n1-c1ccccc1	u	0%	-19%	-25%	32µM*	9
O=C(O)c1cc(-c2ccc(-c3c(-c4ccc5c(c4)OCO5)noc3-c3ccsc3)cc2)nc2ccccc12	0%	-11%	-2%	-13%	-3%	u
CCCCCN1C(=O)c2cc(OC)ccc2[C@@]2(C(=O)OCC)Cc3cc(OC)ccc3[C@@H]12	-24%	x	-3%	3.2µM*	x	-105*
CCc1c(C)sc2c1CCN(Cc1cccc(OC)c1)C2c1ccccc1 (stereo not given)	x	x	0%	-10%	31%	-86*
COc1ccc(-c2[nH]c(-c3ccc(Cl)cc3)nc2SCC(=O)Nc2nccs2)cc1	-1%	0%	-6%	-29%	-14%	-79*
Cc1nn(-c2ccccc2)c(C)c1NC(=O)COc1ccc(Br)cc1Cl	-4%	3%	-8%	22µM*	0%	u
CN(C)/C=C1/C(=O)NC(=O)N(CCNc2ncc(C(F)(F)F)cc2Cl)C1=O	8%	12%	-8%	u	11µM*	-7
Cc1cc(C)n(CCc2nc3c4ccccc4nc(N4CCN(c5cccc(C)c5C)CC4)n3n2)n1	x	x	4%	-6%	6%	-1
CC(=O)Nc1cccc(NC(=O)Nc2cccc(F)c2)c1	1%	-3%	-5%	25%	11%	1
CC/C(=N/NC(=O)c1ccc2c(c1)OCO2)c1ccccc1O	-10%	x	2%	50%	x	-98*
C/C(=N/NC(=O)c1ccccn1)c1ccncc1	-9%	-6%	0%	48%	6%	29
COc1ccccc1NC(=O)CC(c1ccc(F)cc1)c1ccco1 (stereo not given)	2%	-17%	-3%	-28%	u	2
Nc1nc(Sc2c([N+](=O)[O-])cc(C(F)(F)F)cc2[N+](=O)[O-])n[nH]1	-9%	-11%	-1%	-23%	7.9µM*	25
O=C(O)[C@H]1[C@H](CO)[C@H]2Cn3c(cccc3=O)[C@@H]1N2S(=O)(=O)c1ccccc1F	x	x	x	x	x	32
CC(C)c1c(C(=O)N(C)Cc2cccc3ncccc23)cnn1-c1nccc(-c2ccccc2F)n1	x	x	x	13µM*	x	x
N#CC1=C(c2ccccc2)/C(=C/c2ccccc2)OC1=O	-19%	-13%	4%	6.3µM*	-22%	-106*
O=C(CC1C(=O)NCCN1Cc1ccc(F)c(F)c1)NCCn1cccn1 (stereo not given)	-9%	-24%	-2%	14%	45µM*	-8
SMILES	RE007 growth inh	FBPA Giardia inh	TbPYK inhibitor	FMDV inh	Sm TGR inh	HCMV antiviral
CN(C)CCCN1C(=O)c2cccc3c([N+](=O)[O-])ccc(c23)C1=O	x	-20%	-8%	u	28µM*	-25
O=C(Nc1ccc2nc(C3CC3)n(Cc3ccc(F)cc3)c(=O)c2c1)c1ccco1	-25%	4%	0%	-20%	1%	-69*
CCOC(=O)c1cccn1C1C(=O)N(Cc2ccc(C(F)(F)F)cc2)c2ccc(F)cc21 (stereo not given)	x	x	x	x	x	0
COc1ccc(CC(=O)NC2CC(=O)N(c3ccc4c(c3)OCCO4)C2)cc1 (stereo not given)	x	x	-2%	-18%	-2%	12
Cc1cccc(-c2cc(=O)c3cc(Br)ccc3o2)c1	x	7%	x	x	x	x
O=C(C[n+]1cc(Br)cc(Br)c1)c1ccccc1	-16%	-3%	-5%	7%	11µM*	84
CC(=O)Nc1ccc(NC(=O)c2cc(-c3cc(C)cc(C)c3O)n[nH]2)cc1	-4%	2%	-2%	-30%	-13%	u
COCc1ccc(CN2CCc3c([nH]c4ccccc34)C2CC(C)C)o1 (stereo not given)	-18%	-28%	-11%	-15%	35µM*	-2
CCCOc1ccc(N2C(=O)CC(SCC(N)C(=O)OCC)C2=O)cc1 (stereo not given)	u	u	-1%	23%	u	31
CN(C)S(=O)(=O)Oc1ccc(C(=O)Nc2cccc(Cl)c2)cc1	-5%	-25%	4%	2%	x	-20
COc1cccc(/C=C/C(=O)Nc2ccc(N3CCOCC3)cc2)c1OC	6%	-4%	-4%	11%	18%	2
CCOC(=O)c1c(C)oc2ncnc(N3CCN(c4ccccc4OC)CC3)c12	x	x	-1%	u	-8%	-6
CCOc1ccc(N2C(=O)CC(N)C2=O)cc1 (stereo not given)	7.1µM*	1%	-5%	-15%	3.5µM*	27
COc1ccc(CNC(=O)C2CCCN(Cc3nc(-c4cccc(C)c4)oc3C)C2)cc1 (stereo not given)	3%	4%	0%	25µM*	-7%	0
COc1ccc(CCCc2n[nH]c(=S)o2)c(C)c1	-2%	8%	u	3%	12%	-35
CC1(C)O[C@@H]2[C@@H](O1)C(c1ccccc1)(c1ccccc1)OP(=O)(O)OC2(c1ccccc1)c1ccccc1	x	6%	x	x	x	x
